Compounds with a hit are over-represented: about 2.7% of the library has one in this group of screens.
Mcl-1 Bim block: inhibitors of Bim peptide binding to Mcl-1, primary screen, biochemical, bead-based flow cytometry, multiplex; Bim peptide-Mcl-1 binding; 190,000 compounds, 0.1% hits; inhibition, % at 10 µM; in the data active = inhibition above about 40%;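 note: 0% = no compound tracer wells and 100% = peptide blocker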
Target sequence (Q07820 whole entry, looked up): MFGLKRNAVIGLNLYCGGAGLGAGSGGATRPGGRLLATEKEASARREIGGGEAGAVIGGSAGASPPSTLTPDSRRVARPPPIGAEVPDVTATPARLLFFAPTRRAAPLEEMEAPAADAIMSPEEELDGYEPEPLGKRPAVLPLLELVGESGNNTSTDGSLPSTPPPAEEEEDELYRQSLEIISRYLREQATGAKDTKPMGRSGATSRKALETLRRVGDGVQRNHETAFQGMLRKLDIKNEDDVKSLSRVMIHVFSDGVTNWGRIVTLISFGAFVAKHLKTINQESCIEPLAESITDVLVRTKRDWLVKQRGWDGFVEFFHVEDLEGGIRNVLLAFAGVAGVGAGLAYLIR
Mcl1 Noxa PPI: Mcl-1/Noxa binding inhibitors, primary screen, biochemical, TR-FRET, 1536-well | Induced myeloid leukemia cell differentiation protein Mcl-1 (Homo sapiens), Q07820 | TR-FRET Mcl-1/Noxa peptide binding, 2 h | inhibition, % at 21.7 µM | 220,000 compounds, 1.5% hits;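 active = compounds that cut the protein-peptide binding signal by more than 50% relative to plate controls in a single-dose test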;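 note: His-tagged Mcl-1 with rhodamine Noxa BH3 peptide and terbium anti-His antibody; 0% = Mcl-1 plus Noxa peptide wells and 100% = peptide-only wells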
eIF4E 4G PPI: eIF4E–eIF4G protein interaction inhibitors, primary screen, biochemical, uHTS, TR-FRET, eIF4GI fragment. 220,000 compounds, 0.37% hits. TR-FRET eIF4E-eIF4GI(517-606) binding, 2 h. Eukaryotic translation initiation factor 4E (Mus musculus) + Eukaryotic translation …. inhibition, % at 21.7 µM. AID 782, 2007;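 active = inhibition above about 30%, limit read from the data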;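 note: 0% = full FRET control wells and 100% = background wells lacking eIF4GI fragment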
Mcl1 Bid PPI: Mcl-1/Bid binding inhibitors, primary screen, biochemical, TR-FRET, 1536-well. 220,000 compounds, 0.97% hits. Induced myeloid leukemia cell differentiation protein Mcl-1 (Homo sapiens), Q07820. inhibition, % at 21.7 µM. TR-FRET Mcl-1/Bid-Dy647 peptide binding. AID 1021, 2008;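 active = compounds that cut the binding signal by more than half at the single screening dose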;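 note: His-tagged Mcl-1 with europium anti-His antibody binding Bid BH3 peptide; 0% = Mcl-1 plus peptide wells and 100% = peptide-only wells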
14-3-3 Bad PPI: inhibitors of 14-3-3 zeta/Bad binding, primary screen, biochemical, TR-FRET, bovine 14-3-3 zeta | 14-3-3 protein zeta/delta (Bos taurus), P63103 | TR-FRET 14-3-3zeta/Dy647-pBad peptide displacement, 1 h | inhibition, % at 21.7 µM | 220,000 compounds, 0.71% hits | AID 781, 2007;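 active = inhibition above about 70%, limit read from the data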;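 note: 0% = full 14-3-3 plus peptide FRET controls and 100% = background without 14-3-3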
Target sequence (P63103 whole entry, looked up): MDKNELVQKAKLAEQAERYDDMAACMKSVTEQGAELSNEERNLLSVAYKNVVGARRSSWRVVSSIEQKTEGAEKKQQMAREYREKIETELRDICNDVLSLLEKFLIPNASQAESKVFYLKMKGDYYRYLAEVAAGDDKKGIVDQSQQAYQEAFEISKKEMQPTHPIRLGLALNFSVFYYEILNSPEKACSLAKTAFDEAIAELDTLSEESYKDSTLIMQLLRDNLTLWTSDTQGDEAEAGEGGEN
Pf gametocyte: late stage P. falciparum gametocyte viability inhibitors, primary screen, ATP luminescence, HTS. P. falciparum stage V gametocytes, 24 h. inhibition, % at 10.9 µM. 150,000 compounds, 0.065% hits. AID 743093, 2013;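 active = inhibition above the mean plus 3 SD of compounds within the control limits, set per campaign, cut at about 38% in these data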;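 note: 0% = DMSO wells and 100% = medium only without gametocytes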
* = called active by the depositor; nt = no result given; [ ] = dose if it differs, or a comment.

SMILES | Mcl-1 Bim block | Mcl1 Noxa PPI | eIF4E 4G PPI | Mcl1 Bid PPI | 14-3-3 Bad PPI | Pf gametocyte
CCCN1C2CCCC1CC(NC(=O)c1ccc(Br)cc1)C2 (configuration not stated) | nt | nt | nt | nt | nt | -5
CC(=O)N1CCN(CC(=O)Nc2c(Cl)cccc2Cl)CC1 | -1 | 25 | -13 | 34 | 76* | nt
CCn1c(=S)[nH]c2cc(S(=O)(=O)N3CCCCC3)ccc21 | -5 | 15 | 0 | 12 | 8 | -12
CN(C)c1ccc(/C=C2/SC(=O)N(CCN=C3NS(=O)(=O)c4ccccc43)C2=O)cc1 | 78* | 52* | 5 | 34 | 1 | 2
C=CCc1cccc2cc(C(=O)NNC(=O)CC#N)c(=O)oc12 | nt | -10 | 4 | -42 | 0 | -1
COCc1cc(CN2CCCC(CNC(=O)c3ccc(F)cc3)C2)ccc1OC (configuration not stated) | 40* | -3 | 1 | -29 | -7 | -1
O=C(CSc1nnc(SCc2ccc(Cl)cc2)s1)N/N=C/c1c[nH]c2ccccc12 | -6 | 65* | 5 | 92* | 90*[fluorescence artefact?] | nt
CC1(C)CC2=C(CO1)C(=S)NC(c1ccccc1)N2CC1CCCO1 (configuration not stated) | nt | 3 | 95* | -49 | 1 | 16
Cc1ccc(-c2nnnn2C2C/C(=N\NC(N)=S)C3OCC2O3)cc1 (configuration not stated) | -1 | 14 | -3 | -54 | -9 | -14
C=CCn1c(Sc2nnc(C)s2)nc2c1c(=O)[nH]c(=O)n2C | -3 | -2 | -3 | -13 | 8 | nt
COc1ccc(NC(=O)c2cc(Cl)ccc2NC(=O)c2ccco2)c(OC)c1 | -3 | 6 | -22 | 21 | 9 | nt
COCCCN(C(=S)NC(=O)C12CC3CC(CC(C3)C1)C2)c1c(N)n(Cc2ccccc2)c(=O)[nH]c1=O | -5 | 7 | -3 | -56 | -19 | 2
CCC(=O)NC(=S)Nc1ccc(N2CCN(C(=O)c3ccc(Cl)cc3)CC2)cc1 | -6 | 14 | -9 | -39 | -10 | -8
COc1cccc(CN2CCC(C(=O)N3CCC(C)CC3)CC2)c1 | -1 | 31 | -1 | 12 | -5 | -7
C=CCSc1nnc(C)c(/C=C/Nc2ccc(Cl)cc2)n1 | 2 | -6 | -7 | -30 | -9 | -10
Cc1cc(C(=O)COC(=O)c2cc(O)c3ccccc3c2O)c(C)n1CC1CCCO1 (configuration not stated) | 0 | 99* | 11 | 37 | 73* | nt
O=C(NNc1c2ccccc2nc2ccccc12)c1ccc(O)cc1 | -4 | 51* | -3 | -65 | -10 | -31
CCCCNC(=S)NCCN1CCCCC1 | 2 | 23 | -5 | 24 | 66 | nt
O=C1c2cccc(OCc3ccc(F)cc3)c2CCN1Cc1ccccc1 | -8 | -2 | 6 | -11 | 7 | 20
Cc1ccc(-c2ccc(/C=C3/NC(=O)NC3=O)o2)cc1[N+](=O)[O-] | 2 | 77* | -3 | 73* | 90*[fluorescence artefact?] | 1
CC(C)NC(=O)c1cc(=O)n(C)c(=O)n1C | -1 | -18 | -6 | -12 | 88* | nt
N=c1ccn(Cc2ccc(Cl)cc2Cl)cc1 | 0 | 0 | 6 | -40 | -4 | nt
CCOc1ccccc1N/C(=C(/C(Cl)=C(Cl)Cl)[N+](=O)[O-])n1cncn1 | -3 | 42 | -5 | 61* | 74* | nt
Cc1cnn(-c2ccc3nnc(-c4ccc(Br)cc4)n3n2)c1 | 1 | 13 | -30 | -11 | 30 | nt
CC(=O)Nc1ccc(S(=O)(=O)NNC(=O)c2sc(=S)n(C)c2C)cc1 | 0 | 16 | -3 | -30 | -8 | -11
SMILES | Mcl-1 Bim block | Mcl1 Noxa PPI | eIF4E 4G PPI | Mcl1 Bid PPI | 14-3-3 Bad PPI | Pf gametocyte
CCOc1cc(S(=O)(=O)Nc2ccc(CC)cc2)ccc1Cl | 2 | -4 | 14 | -22 | 5 | nt
O=C(CSc1ccccn1)Nc1ccc2ccccc2c1 | 0 | 3 | -2 | -2 | -18 | nt
COc1cccc(Nc2nnc(SCC(=O)Nc3sccc3C(N)=O)s2)c1 | 0 | 60* | 6 | 4 | 60 | -2
CCOc1ccc2nc(N3C(=O)/C(=C/c4ccccc4)NC3=S)sc2c1 | -10 | -18 | 6 | -24 | 12 | -14
Cc1cccc(Nc2sc(C(=O)c3cc4cc(Cl)ccc4o3)c(N)c2C#N)c1 | nt | 68* | 4 | 66* | 67 | nt
COc1cccc(Oc2c(C)oc3c(CN4CCCC4)c(O)ccc3c2=O)c1 | nt | -5 | 0 | 96* | 5 | -2
O=C(O)c1cc(N2N=C(C(F)(F)F)/C(=C/C=C/c3ccco3)C2=O)ccc1Cl | -4 | 106* | 20 | 86* | 27 | -44
Cc1cc(C)c(N)c(C(=O)O)c1 | nt | 13 | -1 | 61* | 58 | nt
CC(C)CN(CC(C)C)C(=S)NC1CCCCC1 | -1 | 15 | 3 | 93* | -10 | -9
N#Cc1c(C#N)c(O)c2ccccc2c1O | nt | 32 | -1 | -201 | 5 | nt
CN(C)c1ccc(NC(=O)c2sc(SCC(=O)Nc3nccs3)nc2N)cc1 | -5 | 66* | 8 | -29 | 5 | -9
CC1CCCCC12NC(=O)N(Cc1cc(=O)n3ccsc3n1)C2=O (configuration not stated) | nt | 17 | 7 | 17 | 2 | -13
Cc1ccc(S(=O)(=O)N2CCCOC2CNC(=O)C(=O)NC2CCCCC2)cc1 (configuration not stated) | 0 | -7 | -2 | 2 | 10 | 8
COCCOC(=O)c1c(N)n(CCCN2CCOCC2)c2nc3ccccc3nc12 | nt | 28 | 92* | -22 | -10 | -6
Cn1c(CSc2nc3ccccc3s2)nnc1SCC(=O)NCc1cccnc1 | 1 | -16 | 0 | 94* | -11 | nt
O=C(NCCc1ccccc1)C1CCN(Cc2ccccc2F)CC1 | -6 | 8 | -1 | 11 | 1 | 0
O=C(NCCNC1CCN(Cc2ccccc2)CC1)c1cccs1 | -1 | 7 | -12 | 8 | 71* | nt
CCN(CC)c1nc(N)nc(N(c2ccccc2)c2ccccc2)n1 | 79* | -4 | 0 | -4 | 0 | nt
Cc1ccccc1NC(=O)CN1CCN(Cc2ccccc2)CC1 | nt | nt | nt | nt | nt | 2
CCN(c1ccc(NC(=O)COC(=O)c2cc3ccccc3oc2=O)cc1)C(C)C | -3 | 86* | 20 | -25 | 10 | -11
COCCN1C(=O)C(=O)/C(=C(/O)c2ccc(S(=O)(=O)N3CCOCC3)cc2)C1c1ccc(C(C)C)cc1 (configuration not stated) | -2 | 0 | -2 | -50 | 39 | nt
Cc1c(CCC(=O)O)c(=O)oc2c(C)c(OCc3cc4c(cc3Cl)OCO4)ccc12 | nt | 58* | -14 | -31 | -5 | -1
CCCOC(=O)C1C2C=CC(C2)C1C(=O)OCC(=O)c1ccccc1 (configuration not stated) | 0 | 6 | 1 | -34 | -5 | 20
C=CCN(CC=C)C(=O)Nc1cc(OC)ccc1OC | nt | 17 | -4 | -20 | -5 | nt

High-throughput results (PubChem)
